# The list is not random: actives were taken first. Their share in the collection is about 5.1%.
# Tau fluor counter: Counterscreen qHTS for Inhibitors of Tau Fibril Formation, Fluorescence Polarization; tau K18 P301L Alexa594 fluorescence, heparin fibrillization; Potency, µM (series often up to 57.7 µM), for the others: at the top dose activity change, negative = decrease; hit rate 0.93% among 280,000; AID 1463, 2008; further: potency means the concentration at half of the fitted maximal effect; nearly all actives have a fitted effect of over 55% in size
#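 Human K18 P301L tau (15 uM unlabeled plus 0.24 uM Alexa 594-labeled, final) in 100 mM sodium acetate pH 7 was mixed with compound and 20 uM heparin and incubated 6 hr at 37 C.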
# PNC assembly inh: High Content Assay for Compounds that inhibit the Assembly of the Perinucleolar Compartment; PC3M PTB-GFP, PNC prevalence imaging, 16 h; hits give low values; activity change (PNC), negative = inhibition, % at 10 µM; hit rate 3.1% among 140,000; AID 2417, 2010;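 active means readout at or below -70, meaning at least 70% loss of cells showing the perinucleolar compartment, a nuclear body marking cancer cells; inconclusive means readout between -30 and a set limit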;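 further: plate controls were DMSO wells for no effect and camptothecin positive control wells for full effect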
#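 Compounds are pinned in duplicate onto adhered PC3M cells stably expressing GFP-tagged PTB and incubated 16 h at 37 C. Cells are then fixed, nuclei stained with Hoechst, and PNC-positive cells counted.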
# NPSR antagonist: qHTS Assay for Antagonists of the Neuropeptide S Receptor: cAMP Signal Transduction; Q6W5P4; CHO-NPSR cells, cAMP TR-FRET, antagonist mode; Potency, µM (top dose mostly 38.3 µM), inactives show at the top dose activity change, negative = inhibition, hits mostly inhibitors; hit rate 1% among 220,000; AID 1461, 2008; further: potency means the concentration at half of the fitted maximal effect; nearly all actives have a fitted effect of over 50% in size
# JMJD2E inh: qHTS Assay for Inhibitors of Human Jumonji Domain Containing 2E (JMJD2E); Lysine-specific demethylase 4E (Homo sapiens), B2RXH2; JMJD2E catalytic domain, FDH-coupled NADH fluorescence (FDH is formaldehyde dehydrogenase); Potency, µM (doses to about 57.1 µM), without a hit: at the highest dose activity change, negative = inhibition, hits mostly inhibitors; hit rate 1.6% among 230,000; AID 2147, 2009; active means well fitted inhibition curve with a large enough effect, not every such curve was filed as active; inconclusive means small, poorly fitted or top-dose-only effect, or another doubt; inactive means no such curve, though single readings can be large or run the other way;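 further: potency means the concentration at half of the fitted maximal effect; 0% = wells with enzyme and -100% = buffer wells without enzyme; nearly all actives have a fitted effect of over 50% in size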
# Target sequence (B2RXH2 1-337 limits assumed): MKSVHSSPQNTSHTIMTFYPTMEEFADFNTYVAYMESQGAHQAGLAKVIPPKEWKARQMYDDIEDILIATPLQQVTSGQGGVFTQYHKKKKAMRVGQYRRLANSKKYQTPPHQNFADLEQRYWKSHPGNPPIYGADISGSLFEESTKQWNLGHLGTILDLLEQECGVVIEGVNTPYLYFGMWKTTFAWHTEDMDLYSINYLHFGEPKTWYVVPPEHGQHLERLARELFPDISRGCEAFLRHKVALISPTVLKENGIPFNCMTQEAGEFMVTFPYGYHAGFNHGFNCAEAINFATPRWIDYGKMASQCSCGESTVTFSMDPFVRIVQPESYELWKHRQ
# Tau fibril ThT: qHTS for Inhibitors of Tau Fibril Formation, Thioflavin T Binding. Microtubule-associated protein tau (Homo sapiens), P10636. hit rate 2.1% among 270,000. AID 1460, 2008. Potency, µM (doses to about 57.4 µM), without a hit: at the highest dose activity, negative = inhibition, usual class: inhibitors. recombinant tau K18 P301L, heparin-induced fibrillization, ThT fluorescence; further: potency means the concentration at half of the fitted maximal effect; nearly all actives have a fitted effect of over 55% in size
# Target sequence (P10636 561-689 P618L limits assumed): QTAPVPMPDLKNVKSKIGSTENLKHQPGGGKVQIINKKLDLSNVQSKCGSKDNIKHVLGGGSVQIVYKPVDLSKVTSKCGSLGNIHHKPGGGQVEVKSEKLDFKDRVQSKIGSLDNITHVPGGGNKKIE
#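 Fibril formation assay: tau K18 P301L at 15 uM with trace Alexa 594 label, heparin inducer 20 uM, pH 7 sodium acetate buffer, 37 C for 6 hr; endpoint ThT signal.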
# Tau FP inhib: qHTS for Inhibitors of Tau Fibril Formation, Fluorescence Polarization. Microtubule-associated protein tau (Homo sapiens), P10636. Potency, µM (series often up to 57.7 µM), without a hit: at the top dose activity, negative = inhibition, most hits filed as inhibitors. hit rate 0.39% among 280,000. K18 P301L tau heparin fibrillization, Alexa594 FP, 6 h. AID 1468, 2008; further: potency means the concentration at half of the fitted maximal effect; nearly all actives have a fitted effect of over 55% in size
#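 Read-out: fluorescence polarization of Alexa 594-labeled tau (0.24 uM), 555 nm excitation, 632 nm emission. Mixtures held 15 uM unlabeled K18 P301L, compound and 20 uM heparin, pH 7 acetate buffer, incubated 6 hr at 37 C.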
# The depositor's hits bear a star; ? = inconclusive; / = no result shown; [ ] = dose if it differs, or a comment. Unless noted, the call rests on the fitted dose curve; in most records, active means well fitted curve in the direction sought with a large enough effect; inconclusive means small, poorly fitted or top-dose-only effect, or another doubt; inactive means no such curve, though single readings can be large; an effect the other way counts as inactive or inconclusive. Unless noted, on the % scale 0 is the no-effect control and ±100 the full control effect.
SMILES,Tau fluor counter,PNC assembly inh,NPSR antagonist,JMJD2E inh,Tau fibril ThT,Tau FP inhib
COc1ccc(S(=O)(=O)NCCC(=O)NCc2ccccc2)cc1,7.9µM*[quencher],5,-5%[46.1 µM],6%,10%,?
O=C(Nc1ccc(S(=O)(=O)N(Cc2ccccc2)c2ccccc2)cc1)c1ccccc1F,-26%,/,/,/,12%,?
O=C1NN(c2ccc(Cl)cc2)C(=O)/C1=C\c1ccc(-c2cccc(C(=O)O)c2)o1,10µM*[quencher],/,-6%,-30%,7.9µM*,?
COCCN(C(=O)Cn1nnc2ccccc21)C(C(=O)NC1CCCC1)c1ccc(OC)cc1OC (stereo unspecified),3%,-88*,-2%[46.1 µM],5%,5%,2%
O=C(Nc1ccc(NC(=O)c2cccs2)cn1)c1ccccc1,-17%,/,-11%,?,-14%,5%
NS(=O)(=O)c1ccc(O)c(NC(=O)c2ccc([N+](=O)[O-])o2)c1,-18%,/,12%,?,25µM*,18µM*
CC1CC1c1ccc(/C=C(\C#N)C(=O)Nc2ccccc2Cl)o1 (stereo unspecified),-16%,18,-14%,-1%,?,-9%
COc1ccc(NC(=O)c2c(NC(=O)COc3ccccc3)sc3c2CCCCC3)cc1,1%,/,/,/,9%,2%
C/C1=C2N=C(/C=C3N=C(/C(C)=C4\[N-]C(C)(C5N=C1C(C)(CCC(=O)NCC(C)OP(=O)([O-])O[C@H]1C(O)C(n6cnc7cc(C)c(C)cc76)O[C@@H]1CO)C5CC(N)=O)C(C)(CC(N)=O)C4CCC(N)=O)C(C)(CC(N)=O)C\3CCC(N)=O)C(C)(C)C/2CCC(N)=O.[CH2-]C1OC(n2cnc3c(N)ncnc32)C(O)C1O.[Co] (stereo partly specified),?,/,/,14µM*,10µM*,13µM*
Cc1ccc2c(c1)c1c(c(=O)n(-c3ccccc3)c(=O)n1CC(=O)c1ccc(F)cc1)n2C,-7%,/,/,/,-2%,2%
Oc1ccc(-c2n[nH]c(C(F)(F)F)c2-c2ccccc2)c(O)c1,?,/,13%,-6%,5%,8%
CCc1[nH]c(=O)c(C#N)c2c1CSC(C)(C)C2,-5%,5,0%[46.1 µM],?,?,-13%
Cc1cc(Cl)ccc1OCCCC(=O)N1CCCc2ccccc21,-13%,-94*,?,3%,?,-8%
CC(C)(C)c1cc[n+](-c2nc([O-])sc2C=O)cc1,-13%,-113*,-1%,6%,-9%,-10%
COc1ccc(/C=N\NC(=O)c2cc(O)c(O)c(O)c2)cc1CN1CCN(c2ccc(F)cc2)CC1,?,-13,7%,4µM*,?,-1%
c1cnc2ccc(C(c3nnnn3C3CCCC3)N3CCSCC3)cc2c1 (stereo unspecified),-7%,-119*,-20%,-3%,-6%,6%
COc1ccc(OC)c(Nc2ncnc3c2nc2n3CCCC2)c1,9%,/,/,/,10%,-2%
O=c1cnnc(N/N=C/c2ccccn2)[nH]1,-1%,/,17%,3.5µM*,/,4%
COc1cccc(N/C(SCc2ccccc2Cl)=C(/C#N)C(=O)NCc2cccs2)c1,-19%,-125*,-7%,-2%,2%,-14%
CCN(c1cccc(C)c1)S(=O)(=O)c1ccc2c(c1)CCN2C(C)=O,-16%,29,-2%[46.1 µM],6%,-7%,-3%
COc1cc(/C=N\NC(=O)c2ccc(C)nc2)ccc1OC(=O)c1ccc2c(c1)OCO2,-26%,/,17%,?,-4%,25µM*
Cc1c(CCOC(=O)c2cc([N+](=O)[O-])cc([N+](=O)[O-])c2)sc[n+]1CC(=O)c1ccccc1,-21%,/,10µM*,-7%,?,0%

# Source: PubChem BioAssay (National Center for Advancing Translational Sciences (NCATS))
